Experimental findings from PubChem BioAssay (NCI) are described below.

The nature of test [1]: NCI Yeast Anticancer Drug Screen. Data for the rad50 strain (AID 155).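 Note: 0% = growth of vehicle-only cultures of the same strain.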 Particulars: S. cerevisiae rad50 strain growth inhibition; at 50.0 µM; hits give high values. A digest of the protocol: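 Genetically altered yeast (DNA repair pathway); compound treatment; growth inhibition vs vehicle ctrl.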
Test [2] in a line: NCI Yeast Anticancer Drug Screen. Data for the mec2-1 strain (AID 157). Particulars: S. cerevisiae mec2-1 strain, at 50.0 µM, hits give high values. A digest of the protocol:
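Mutant yeast (mec2-1) grown with compound; growth inhibition relative to vehicle control reported.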

Test [3] can be described thus: NCI Yeast Anticancer Drug Screen. Data for the sgs1 mgt1 strain (AID 161).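 Note: 0% = growth of cultures given vehicle only.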 The following applies: S. cerevisiae sgs1 mgt1 strain, at 50.0 µM, hits give high values. A digest of the protocol:
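Percent growth inhibition was derived by comparing compound-exposed mutant yeast with vehicle-exposed cultures. The strain carries alterations in DNA damage repair.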

Test [4] can be described thus: NCI Yeast Anticancer Drug Screen. Data for the cln2 rad14 strain (AID 165).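 Note: 0% = growth equal to vehicle treated cultures.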 The following applies: S. cerevisiae cln2 rad14 strain, at 50.0 µM, hits give high values. A digest of the protocol: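 Readout is yeast growth inhibition versus vehicle-treated controls, using a strain with cln2 and rad14 alterations exposed to compound.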
Test [5] is described as follows: NCI Yeast Anticancer Drug Screen. Data for the bub3 strain (AID 167). The following applies: S. cerevisiae bub3 mutant strain, at 50.0 µM, hits give high values. A digest of the protocol:
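Yeast carrying a defined mutation is treated with each compound, and growth is compared with that of vehicle-exposed cells to give inhibition.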

Test [6] can be described thus: NCI Yeast Anticancer Drug Screen. Data for the mlh1 rad18 strain (AID 175). Particulars: S. cerevisiae mlh1 rad18 strain growth inhibition; at 50.0 µM; hits give high values. A digest of the protocol:
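Genetically defined yeast (DNA repair-deficient) exposed to compounds; growth inhibition determined relative to vehicle.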

Several values for one entry are separate records, joined by “and”; a condition that tells them apart may be missing. Identical values can stand only once. The panel holds about 79,000 compounds, 15% with a hit somewhere; the sample as a whole holds those more often. A number with no mark means an inactive call. Activity calls are given as the source filed them. Cut-off read from the data, not from the text of the source: active = growth inhibition above about 70%; inactive = the rest.

Turning to `CCOC(=O)C(C(=O)OCC)c1ccccc1`, the growth inhibition in test [1] is 7.05% and 25.4%; in test [2], -11% and 12.9%; in test [3] it was 11.7% and 11.1%; in test [4] it was 2.4% and 3.75%; in test [5], 40.4% and 23.1%; in test [6], -0.15% and 9.55%.
For the compound `CC12CCC3C(CC=C4CC(=O)CCC43CCO)C1CCC2Oc1ccccc1` (stereo unspecified), the growth inhibition is 5.3% in test [1]; -11.9% in test [2]; -2.45% in test [3]; 16.4% in test [4]; 23.7% in test [5]; 13.3% in test [6].
With `O=Cc1cn(CCCCCCCCCCCCn2cc(C=O)c3ccccc32)c2ccccc12`, the growth inhibition in test [1] was -2.75%; in test [2], -10.8%; in test [3], 0.25%; in test [4], -5.55%; in test [5], 7.35%; in test [6] it was -12.8%.
Take `CN(C)C(=O)CCl`: the growth inhibition in test [1] was 1.85%; in test [2] it was 6.15%; in test [3], 20.6%; in test [4] it was 9.9%; in test [5], -5.55%; in test [6], 7.25%.
Regarding `CCC[CH2][Sn]1([CH2]CCC)[O]C(=O)CN=C(C)c2ccccc2[O]1`, the growth inhibition in test [1] is 0.1%; in test [2], 9.85%; in test [3] it was 4%; in test [4], 45.5%; in test [5] it was 9.8%; in test [6], 3.45%.
As for `CC1CNC2C(=O)NC(=O)NC2N1` (stereo unspecified), the growth inhibition in test [1] was 3.15%; in test [2] it was 1.95%; in test [3] it was -10.2%; in test [4] it was -5.25%; in test [5], 5.2%; in test [6], -4.7%.
`CCC1CN2CCC1CC2C(O)c1cc[n+]([O-])c2ccc(OC)cc12` (stereo unspecified): the growth inhibition in test [1] is -11.7%; in test [2] it was 7.25%; in test [3] it was -7.6%; in test [4] it was 1.75%; in test [5] it was -8.05%; in test [6], -12.4%.
Consider `CC1(C)N=C(N)N=C(N)N1c1ccc(CCc2ccc(S(=O)(=O)F)cc2)cc1`, for which the growth inhibition was 9.15% in test [1]; 7% in test [2]; -7.3% in test [3]; -6.2% in test [4]; -8.7% in test [5]; 7.65% in test [6].
As for `COc1cc(C(=O)OC(C)CC2(c3ccccc3)C(=O)NC(=O)NC2=O)cc(OC)c1OC` (stereo unspecified), the growth inhibition in test [1] is 2.75%; in test [2], -3.4%; in test [3] it was 24.1%; in test [4] it was 1.75%; in test [5], 3.05%; in test [6], -6.8%.
Consider `O=C1NC(=O)C(c2ccsc2)C(=O)N1`, for which the growth inhibition is -20.6% in test [1]; -2.25% in test [2]; -30.4% in test [3]; -40.5% in test [4]; 7.5% in test [5]; 1.45% in test [6].
As to `CC(C)CCCC(C)[C@H]1CCC2[C@@H]3CCC4Cc5nc6c(nc5C[C@]4(C)C3CC[C@@]21C)CC1CC[C@@H]2C(CC[C@@]3(C)C2CC[C@@H]3O)[C@@]1(C)C6` (stereo partly specified), the growth inhibition is -7.05% in test [1]; -37.7% in test [2]; -12% in test [3]; -7.9% in test [4]; 12.8% in test [5]; 7.95% in test [6].
Regarding `CCOP(=O)(CC(=O)c1ccccc1)OCC`, the growth inhibition in test [1] is 10.1%; in test [2], 1.25%; in test [3], -18.1%; in test [4] it was 0.6%; in test [5], -1.45%; in test [6] it was 20.8%.
`O=NNc1ccc2ccccc2n1`: the growth inhibition is -17.1% in test [1]; 23.5% in test [2]; -2% in test [3]; 14.6% in test [4]; 3.2% in test [5]; -6.95% in test [6].
Consider `CC1C2Cc3ccc(O)cc3C1(C)CCN2C` (stereo unspecified), for which the growth inhibition in test [1] was 37%; in test [2], 29.6%; in test [3], 30.6%; in test [4], 17.6%; in test [5], 35%; in test [6] it was 16.1%.
Turning to `COP1(=S)OCC(C(C)(C)C)CO1` (stereo unspecified), the growth inhibition in test [1] was 7.1%; in test [2], 1.2%; in test [3], -2.1%; in test [4], -14.4%; in test [5] it was 25.9%; in test [6] it was -3.55%.
For the compound `Cc1cccc(N)c1`, the growth inhibition was 6.5% in test [1]; -6.75% in test [2]; 1.35% in test [3]; 5.65% in test [4]; 14.2% in test [5]; 10.4% in test [6].
On to `S=P(NNc1ccccc1)(NNc1ccccc1)c1ccc(Cl)cc1`, for which the growth inhibition is 75.4% (active) in test [1]; -33.1% in test [2]; 81.9% (active) in test [3]; 82.3% (active) in test [4]; 34.6% in test [5]; 83.2% (active) in test [6].
`Cc1c([N+](=O)[O-])cc2c(c1[N+](=O)[O-])C(C)(C)CC2(C)C`: the growth inhibition was -18.9% in test [1]; -22.5% in test [2]; -9.2% in test [3]; 10.4% in test [4]; 14.8% in test [5]; -6.3% in test [6].
As to `CC1(C)[C@@H]2CC[C@]1(C)[C@H](OC(=O)C(Cl)(Cl)Cl)C2`, the growth inhibition in test [1] is -16.6%; in test [2], -5.35%; in test [3], -9.65%; in test [4] it was -19.3%; in test [5], 26.8%; in test [6], 9.75%.
Consider `O=C([O-])C(F)(F)F.O=[N+]([O-])O.[Co+3].[NH2-].[NH2-].[NH2-].[NH2-].[NH2-]`, for which the growth inhibition in test [1] was 5.25%; in test [2], 2%; in test [3] it was 7.7%; in test [4], -5.65%; in test [5], 5%; in test [6], 39.6%.
In the case of `OC(c1ccccc1)C1CCCCN1` (stereo unspecified), the growth inhibition in test [1] was -7.95%; in test [2], -7.2%; in test [3], 9.8%; in test [4], -12.3%; in test [5], 11.2%; in test [6] it was -17.6%.
`O=S1(=O)N2CN3CCN(C2)CN1C3`: the growth inhibition in test [1] was 36.5%; in test [2], 40.4%; in test [3] it was 31.4%; in test [4] it was -25.3%; in test [5], 12.1%; in test [6] it was 34%.
Turning to `CN(C)C(=O)Oc1c(-c2ccccc2)c(=O)n2c3ccccc3n3c(=O)n(C)c(=O)c1c23`, the growth inhibition in test [1] was 21.8%; in test [2], 23.4%; in test [3], -0.9%; in test [4] it was 17.1%; in test [5], 11.7%; in test [6], 19.8%.
Regarding `O=[N+]([O-])c1cc(/C=N\NC(=S)NC2CN3CCC2CC3)ccc1Cl` (stereo unspecified), the growth inhibition in test [1] was 22.5%; in test [2] it was -24.1%; in test [3], 1.85%; in test [4], 0.15%; in test [5], 4.8%; in test [6], 2.4%.
For the compound `O=C1CN=CN1`, the growth inhibition in test [1] is -8.85%; in test [2] it was 8.85%; in test [3], -0.45%; in test [4] it was -12.6%; in test [5], -7.5%; in test [6] it was -5.3%.
Turning to `O=c1c(O)c(-c2ccccc2)oc2ccccc12.[Zn+2]`, the growth inhibition in test [1] was -6.95%; in test [2], 7.25%; in test [3], 20.2%; in test [4], -41%; in test [5] it was 24.9%; in test [6], 27.6%.
`COc1ccc(-c2nc(-c3ccc(N=Cc4ccc(N(CCCl)CCCl)cc4)cc3)cs2)cc1`: the growth inhibition in test [1] is 58%; in test [2] it was 11.4%; in test [3], 57%; in test [4] it was 27.1%; in test [5], 11.5%; in test [6], 42.6%.
For the compound `Cc1cc2n[se]nc2cc1C`, the growth inhibition is 18.3% in test [1]; -9.15% in test [2]; 20.6% in test [3]; 6.3% in test [4]; -6.65% in test [5]; 21.7% in test [6].
`O=C1C=CC=C[C@@H]2C(C3OCCO3)CC[C@H]12.[C-]#[O+].[C-]#[O+].[C-]#[O+].[Fe]` (stereo partly specified): the growth inhibition in test [1] was 4.3%; in test [2], 14.8%; in test [3] it was -7.3%; in test [4], 23.1%; in test [5] it was 7.5%; in test [6] it was 4.75%.
Consider `CCOP(=O)(NCCc1ccccc1)OCC`, for which the growth inhibition was -36.6% in test [1]; -37.4% in test [2]; -7.3% in test [3]; -3.9% in test [4]; -33% in test [5]; -12.4% in test [6].
Regarding `Clc1ccc2c(c1)Cc1cc(N(CCBr)CCBr)ccc1-2`, the growth inhibition in test [1] is 24.8%; in test [2] it was 13.1%; in test [3], 40%; in test [4], 46.6%; in test [5] it was 12.4%; in test [6], 47.1%.
Consider `O=C1NC(=S)NC(=O)C1=Cc1cccc2cc3ccccc3cc12`, for which the growth inhibition in test [1] was 97.7% (active); in test [2], 98.8% (active); in test [3], 98.5% (active); in test [4], 93.3% (active); in test [5], 98.1% (active); in test [6], 97% (active).
On to `C[C@H]1CC(=O)C[C@@H]2CC[C@@H]3[C@H](CC[C@]4(C)C(OC(=O)c5cccc6c(=O)c7ccccc7[nH]c56)CC[C@@H]34)[C@]21C` (stereo partly specified), for which the growth inhibition was 42.4% in test [1]; 22% in test [2]; 45.6% in test [3]; 41.9% in test [4]; 5.2% in test [5]; 40.9% in test [6].
In the case of `O=C(OCc1nc2ccccn2c1[N+](=O)[O-])N(CCCl)CCCl`, the growth inhibition in test [1] was -42.6%; in test [2], -21.5%; in test [3] it was -35.6%; in test [4] it was -10.8%; in test [5], 16.9%; in test [6], -46%.
Regarding `CN(C)c1ccc(N=Nc2cccc(C(=O)[O-])c2)cc1.CN(C)c1ccc(N=Nc2cccc(C(=O)[O-])c2)cc1.NC1CCCCC1N.[Pt+4]`, the growth inhibition was -13.4% in test [1]; -4.05% in test [2]; -18.4% in test [3]; 1.2% in test [4]; -28.1% in test [5]; 36.5% in test [6].
As for `S=C(Nc1ccccc1)Nc1ccc(N(CCCl)CCCl)cc1`, the growth inhibition in test [1] was 17.6%; in test [2] it was 0%; in test [3], 12.6%; in test [4], -40.8%; in test [5], 10.1%; in test [6], 21.7%.
